Hits are enriched below; roughly 0.92% of the tested compounds scored in any of these assays.
Rv3671c inh = Rv3671c (M. tuberculosis) protease inhibition; P9WHR9; inhibition, % at 5.96 µM; 320,000 compounds, 0.048% hits; AID 2606; in the data active means inhibition above about 38%;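 further: extracellular domain of Rv3671c used as enzyme; 0% = enzyme with DMSO and 100% = no enzyme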
UGM FP inh = blocks M. tuberculosis UGM enzyme | inhibition, % at 10 µM | AID 504406 | purified UGM, fluorescence polarization probe displacement | 320,000 compounds, 0.06% hits | P9WIQ1; in the data active means inhibition above about 10%, passing the limit was not always enough
RecA intein inh = Mtb RecA intein splicing inhibition. P9WHJ3. cell-free RecA intein splicing, fluorescence. inhibition, % (concentration not given with the values). 290,000 compounds, 0.75% hits. AID 2221; in the data active means inhibition above about 30%;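 further: 0% = vehicle wells and 100% = reference inhibitor control wells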
Target sequence (P9WHJ3 whole entry, looked up): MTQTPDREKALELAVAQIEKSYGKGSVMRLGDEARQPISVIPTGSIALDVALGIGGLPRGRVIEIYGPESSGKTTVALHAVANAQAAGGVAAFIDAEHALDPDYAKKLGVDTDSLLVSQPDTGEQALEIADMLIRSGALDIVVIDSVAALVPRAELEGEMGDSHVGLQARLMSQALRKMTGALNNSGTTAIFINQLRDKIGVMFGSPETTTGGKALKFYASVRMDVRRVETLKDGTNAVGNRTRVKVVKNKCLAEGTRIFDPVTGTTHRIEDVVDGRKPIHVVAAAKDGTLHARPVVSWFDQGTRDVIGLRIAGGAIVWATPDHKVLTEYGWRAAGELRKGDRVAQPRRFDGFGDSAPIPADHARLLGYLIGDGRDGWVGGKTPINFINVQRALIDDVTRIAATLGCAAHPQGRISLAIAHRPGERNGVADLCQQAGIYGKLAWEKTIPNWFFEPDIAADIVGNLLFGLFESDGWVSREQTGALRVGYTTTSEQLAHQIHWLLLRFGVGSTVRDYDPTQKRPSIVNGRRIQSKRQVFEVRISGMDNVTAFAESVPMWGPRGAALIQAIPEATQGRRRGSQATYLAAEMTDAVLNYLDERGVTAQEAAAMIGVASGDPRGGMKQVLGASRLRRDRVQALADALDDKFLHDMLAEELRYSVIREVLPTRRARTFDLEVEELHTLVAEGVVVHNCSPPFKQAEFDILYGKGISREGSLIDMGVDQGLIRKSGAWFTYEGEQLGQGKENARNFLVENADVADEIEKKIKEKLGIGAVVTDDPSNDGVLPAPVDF
Mtb hypoxia rep = Mtb hypoxia fluorescent reporter inhibition. AID 1159583. fluorescence inhibition, % (test concentration not listed). 300,000 compounds, 0.1% hits. M. tuberculosis hypoxia-regulated fluorescent reporter, fluorescence; in the data active means fluorescence inhibition mostly above about 23%, no sharp cut-off; inactive means mostly below about 17%
FadD28 FP inh = blocks FadD28 binding to the bisubstrate probe | 360,000 compounds, 0.22% hits | fluorescence polarization | inhibition, % at 12.5 µM; in the data active means inhibition above about 8.5%, passing the limit was not always enough
GFP chromo cs = counter-screen GFP chromophore formation inhibition | EC50, µM | AID 434968 | shares compounds with RecA intein inh | cell-free GFP chromophore formation, fluorescence | 2,100 compounds, 83% hits; call rule not given here
* hit, by the source's call; i = inactive; . = no result shown.

SMILES	Rv3671c inh	UGM FP inh	RecA intein inh	Mtb hypoxia rep	FadD28 FP inh	GFP chromo cs
CCCC(=O)OCCNc1cc(Sc2nccn2C)c2nonc2c1[N+](=O)[O-]	-1	-3	90*	24	-1	3.9*
Cc1ccc(S(=O)(=O)Nc2ccc(O)c3ccccc23)c(C)c1	.	0	97*	15	55*	0.23*
Cc1ccc(C2NC(=O)NC(O)(C(F)(F)F)C2C(=O)c2ccccc2)o1 (stereo not given)	-7	0	-1	1	-3	.
Cc1nc2c(cc1C(=O)NN=Cc1ccc([N+](=O)[O-])cc1)c(=O)n(C)c(=O)n2C	.	.	.	5	.	.
COc1cc(C(c2c(C)[nH][nH]c2=O)c2c(C)[nH][nH]c2=O)cc(Br)c1OC	-12	1	99*	14	0	0.63*
CCn1c(-c2ccccc2)c(C(=O)CCl)c2ccccc21	4	2	40*	15	1	1.6*
CC1=NN(c2ccc(S(=O)(=O)O)cc2C)C(=O)C1	-10	0	91*	4	-3	18*
NC(=S)Nc1ccc2cn[nH]c2c1	0	0	2	3	0	.
CC1(C)Nc2ccc(O)cc2-c2c1ssc2=S	0	1	93*	.	1	2.4*
CC(C(=O)Nc1ccc2ccccc2c1)C1C[C@]1(C)C(NC(=O)c1cnccn1)c1ccccc1 (stereo not given in full)	.	.	.	12	.	.
CCCCN(CCCC)C(=S)NN=Cc1c(C)[nH]n(-c2ccccc2)c1=O	.	.	.	-8	.	.
Cc1cc(C(=O)CCl)c(C)n1CCc1ccc(Cl)cc1	2	0	62*	19	-7	21*
Cc1[nH]nc2c1C(c1ccc(Cl)cc1)C(C#N)=C(N)O2 (stereo not given)	-7	1	75*	.	0	29*
O=S(=O)(CCSc1nc2ccccc2s1)c1nc2ccccc2s1	-4	4	78*	10	-4	3.6*
COc1ccc(C=NNc2ccc([N+](=O)[O-])cc2[N+](=O)[O-])c(C(=O)O)c1OC	.	.	.	19	.	.
Cn1c(=O)c([N+](=O)[O-])c(Cl)c2ccccc21	.	.	56*	10	-2	11*
CC(=O)NC1=C(N(C)C2CCS(=O)(=O)C2)C(=O)c2ccccc2C1=O (stereo not given)	-52	-4	26	.	-1	.
O=C1CCN(S(=O)(=O)c2ccccc2)N1	-9	3	43*	-4	0	33*
CC=C(C)C(=O)OC(C)(C)C1Cc2c(ccc3ccc(=O)oc23)O1 (stereo not given)	.	.	.	17	.	.
Cc1[nH]nc2c1C(C(C)c1ccccc1)C(C#N)=C(N)O2 (stereo not given)	5	1	-1	-6	-2	.
COc1ccc(Nc2ccc(OC)cc2)cc1	-5	0	51*	14	7	>38
Cc1cccc(C)c1NC(=O)c1nc(S(=O)(=O)Cc2ccccc2)ncc1Cl	6	-2	36*	.	-3	17*
Oc1ccc(Nc2nc(-c3ccc4ccccc4c3)cs2)cc1	4	3	34*	-1	-5	20*
CCCc1[nH]nc2c1C(Cc1ccccc1)C(C#N)=C(N)O2 (stereo not given)	7	-2	28	4	1	.
C#CC(=O)N(c1cc(OC)ccc1OC)C(C(=O)NC1CCCC1)c1cccs1 (stereo not given)	6	0	31*	.	-1	2.9*
SMILES	Rv3671c inh	UGM FP inh	RecA intein inh	Mtb hypoxia rep	FadD28 FP inh	GFP chromo cs
O=[N+]([O-])c1cc(Cl)cc(C=NNC(=S)Nc2ccc(S(=O)(=O)N3CCOCC3)cc2)c1O	.	.	.	20	.	.
Oc1oc(-c2ccccc2)nc1C=Nc1ccccc1	2	1	3	2	-3	.
O=C1C(Cc2ccccc2)NCCCCC(c2ccco2)N1Cc1ccccc1 (stereo not given)	.	.	.	8	.	.
CON=C(C)C(Cc1ccc(Cl)nc1)Cc1ccc(Cl)nc1	.	.	.	5	.	.
COc1ccc(N(C(=O)CCl)C(C(=O)NC2CCCCC2)c2cccnc2)cc1 (stereo not given)	-5	-3	75*	.	-2	11*
Cc1nc2c(=O)n(C)c(=O)nc-2n(C)n1	-114	4	98*	.	3	0.12*
C=CCOC(=O)C1=CC(c2ccc(C(F)(F)F)cc2)C(CCCO)C(OCC)O1 (stereo not given)	.	.	.	-2	.	.
O=C(Cn1c(=O)oc2ccccc21)Nc1ccc(S(=O)(=O)N2CCCCC2)cc1	-32	-3	0	.	1	.
O=C(NCc1ccccc1)C1(C(F)(F)F)CC(=CCCO)CCCO1 (stereo not given)	.	.	.	10	.	.
CCN1CC2C3C(=O)N(C)C(=O)C3[C@](C)(C1=O)N2C(=O)c1ccc(F)cc1 (stereo not given in full)	.	.	.	10	.	.
CCC(=O)OCCNc1cc(Sc2nc3ccccc3s2)c2nonc2c1[N+](=O)[O-]	1	0	50*	.	-1	4.2*
Cc1cc(C)n(-c2ccc([N+](=O)[O-])cc2)n1	-13	-4	43*	13	-2	>38
CC(=O)c1ccc(-c2cccc(-c3nc4ccccn4c3NC3CCCCC3)c2)cc1	8	3	32*	-14	-3	0.38*
CC(=O)Nc1cc(OC(=O)c2ccco2)cc(OC(=O)c2ccco2)c1	13	1	54*	.	-1	7.4*
CCN1C(=O)C(=O)N(CC(=O)c2cc(C)n(C3CC3)c2C)C1=O	8	0	.	-3	.	.
O=C(NC1CCCCC1)C(c1cccnc1)N(C(=O)CCl)c1ccc(F)cc1 (stereo not given)	-11	-1	73*	14	-2	11*
CN1CCc2nc(SCc3ccc(Cl)cc3)c(C#N)c(-c3cccs3)c2C1	2	0	60*	1	.	8.7*
CCCc1nnc(NC(=O)c2nc(S(=O)(=O)Cc3cccc(C)c3)ncc2Cl)s1	-7	0	85*	.	0	>38
O=[N+]([O-])c1c(NCc2ccco2)ccc2nonc12	5	-1	42*	.	-2	20*
CC(C)(C)c1ccc(-n2nc(C(N)=O)c(O)cc2=O)cc1	1	1	-4	9	-2	.
CCOc1cc(/C=C2/C(=O)N(c3ccccc3)N=C2C)ccc1OC(=O)c1ccco1	-211	-1	78*	2	4	2.7*
O=C(O)CCCN1C(=O)/C(=C\C(Cl)=C\c2ccccc2)SC1=S	.	-1	46*	9	9.3*	>38
N#CC1=C(N)Oc2nc(-c3ccccc3)[nH]c2C1c1cccnc1 (stereo not given)	-7	-1	78*	11	1	23*
Nc1c2ccccc2nc2ccccc12	-7	-2	i	-1	0	.

High-throughput results: PubChem BioAssay, several laboratories
